# Screening results (PubChem BioAssay)
# Compounds with a hit are over-represented: about 32% of the library has one in this group of screens.
# CYP2C9 inh = blocks human cytochrome P450 2C9. CYP2C9 Supersomes, luciferin-H conversion, luminescence. inhibition, % at 5 µM. P11712. 20% of 96,000 active;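 active = blocking of liver enzyme CYP2C9 beyond about 50% at 5 µM, limit read from the data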
# Target sequence (P11712 whole entry, looked up): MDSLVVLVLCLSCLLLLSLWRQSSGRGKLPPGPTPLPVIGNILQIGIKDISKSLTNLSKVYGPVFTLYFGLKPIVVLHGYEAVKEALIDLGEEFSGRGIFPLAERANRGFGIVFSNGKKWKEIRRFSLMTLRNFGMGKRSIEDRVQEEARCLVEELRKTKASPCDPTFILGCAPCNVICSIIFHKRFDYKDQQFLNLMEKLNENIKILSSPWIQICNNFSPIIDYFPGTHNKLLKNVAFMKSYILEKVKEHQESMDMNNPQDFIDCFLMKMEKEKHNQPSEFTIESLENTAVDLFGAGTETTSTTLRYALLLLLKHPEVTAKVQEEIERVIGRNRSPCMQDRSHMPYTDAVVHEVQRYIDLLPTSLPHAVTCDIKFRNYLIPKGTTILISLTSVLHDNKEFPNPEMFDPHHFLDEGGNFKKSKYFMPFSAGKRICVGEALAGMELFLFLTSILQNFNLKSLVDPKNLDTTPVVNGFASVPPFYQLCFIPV
# CYP2C19 activ = activators of human cytochrome P450 2C19. activation factor at 5 µM. recombinant CYP2C19, luciferin-H EGE luminescence; hits give high values; 0 = fully inhibited enzyme, 1 = untreated enzyme. P33261. 96,000 tested, under 10 active;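 active = activation factor of at least 2 at 5 µM in the primary screen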
# CYP2C19 inhib = human CYP2C19 inhibition. P33261. CYP2C19 Supersomes, luciferin-H EGE luminescence, 30 min. inhibition, % at 5 µM. 21% of 96,000 active;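 active = CYP2C19 inhibition above a set limit at 5 µM in the primary screen, cut at about 50% in these data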
# PostGolgi ctrl = inhibits growth of the yeast control strain | efflux-deficient yeast background strain, growth absorbance A615, 16 h | inhibition, % at 10 µM | 5% of 98,000 active | AID 738
# CYP2C9 act = increases human cytochrome P450 2C9 activity; activation factor at 5 µM; 1.4% of 96,000 active; recombinant CYP2C9, luciferin-H conversion, luminescence; hits give high values; factor 1 = untreated enzyme, 0 = blocked;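 active = activation factor of 2 or more for CYP2C9 at a 5 µM dose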
# PostGolgi yeast = growth inhibition of a yeast mutant, post-Golgi transport screen; inhibition, % at 10 µM; AID 739; 0.9% of 98,000 active; post-Golgi transport phenotypic cell assay;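 also: yeast cells grown in 1536-well plates; yeast grown about 18 h at 30C before absorbance read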
# Hits are given with their value; - = inactive. Rule as the data show it, unless noted: active = inhibition above about 30%; inactive = the rest.
SMILES,CYP2C9 inh,CYP2C19 activ,CYP2C19 inhib,PostGolgi ctrl,CYP2C9 act,PostGolgi yeast
CCOC(=O)C(C)Sc1nnc(-c2c[nH]c3ccccc23)n1C (stereo unspecified),-,-,-,-,-,-
Cc1noc(NS(=O)(=O)c2ccc(N3C(=O)c4ccccc4C3=O)cc2)c1C,-,-,-,-,-,-
COCC(=O)Nc1nnc(SCC(=O)NCc2cccs2)s1,-,-,-,-,-,-
COCCNC(=O)COC(=O)c1[nH]c(C)c(C(C)=O)c1C,-,-,-,-,-,-
CCOC(=O)c1c(NC(=O)c2nn(CC)cc2Br)sc2c1CCCCC2,82,-,-,-,-,-
N#CC1=C(N)OC2=C(C(=O)CCC2)C12CCC1(CC2)OCCO1,-,-,-,46.1,-,-
Cc1cc(C(C)(C)C)ccc1OCCn1ccnc1,94,-,98,-,-,-
COc1cccc(Nc2c(F)c(OC)c(F)c(F)c2C(=O)O)c1,-,-,-,-,-,-
CCCc1nnc(SCC(=O)N2CCCC(C)C2)n1CCCOC (stereo unspecified),-,-,-,-,-,-
O=C1CCC/C1=c1\s/c(=C\c2cccnc2)c(=O)n1-c1ccccc1,-,-,-,-,-,-
CC1(C)CC2CC(C)(CN2CC(=O)C(C#N)c2ccccc2)C1 (stereo unspecified),-,-,80,-,-,-
Cc1nn(-c2ccccc2)c(C)c1NC(=O)COc1ccc2ccccc2c1,-,-,74.4,-,-,-
CCOc1ccc(NC(=O)CSc2nc3cccnc3n2CC)cc1,-,-,-,-,-,-
Cc1cc(C)c(C#N)c(SCCS(=O)(=O)Cc2ccccc2)n1,-,-,-,-,-,-
O=C1CC2C(CC(OC(=O)c3ccc(-c4ccccc4)cc3)C2CO)O1 (stereo unspecified),71.8,-,-,-,-,-
CCCc1ccc(Oc2cn[nH]c2-c2ccc(O)cc2O)cc1,88.9,-,96.4,99.0,-,97.2
O=C(NCc1cccnc1)c1cccc(Cl)c1,-,-,73,-,-,-
CCOCCCNS(=O)(=O)c1cc(Br)cc2c1N(C(=O)C1CC1)CC2,-,-,-,-,2.3,-
O=C(/C=C/c1ccc(Cl)cc1)NCCN1CCOCC1,-,-,-,-,-,-
Cn1cccc1C(=O)Nc1nc(-c2ccccn2)cs1,-,-,-,-,-,-
O=C(CCCSc1nc2ccccc2s1)NCc1ccco1,-,-,75.8,-,-,-
CCCCNC(=O)c1onc(CSc2cccc(F)c2)c1C(=O)O,65.6,-,-,-,-,-
COc1cccc(CNC(=O)CN(c2cc(C)cc(C)c2)S(=O)(=O)c2c(C)noc2C)c1,58,-,55,-,-,-
COC(=O)c1ccc2c(=O)n(CCCCCC(=O)NCc3ccccn3)c(=O)[nH]c2c1,-,-,-,-,-,-
CC(C)CC(C)NNC(=O)c1cc2ccccc2[nH]1 (stereo unspecified),-,-,-,-,-,-
CCOC(=O)c1c(C)[nH]c(=S)c(C#N)c1-c1ccc(OC)cc1,78,-,-,-,-,-
